PLC-gamma1 inh – PLC-gamma1 enzyme inhibitors, primary screen, biochemical, fluorescence, purified enzyme; 1-phosphatidylinositol 4,5-bisphosphate phosphodiesterase gamma-1 (Homo sapiens), P19174; fluorogenic substrate; inhibition, % at 12.2 µM; 370,000 tested, 0.84% active; AID 720700, 2013; in the data active = inhibition above about 9.5%
PLC-beta3 inh – human PLC-beta3 inhibitors, primary screen, biochemical, fluorescence; Purified PLC-beta3, fluorogenic substrate; inhibition, % at 12.2 µM; 370,000 tested, 0.18% active; AID 720704, 2013; in the data active = inhibition above about 11%
ADAM10 inh – human ADAM10 inhibitors, primary screen, biochemical, QFRET, HTS; inhibition, % at 7 µM; Disintegrin and metalloproteinase domain-containing protein 10 (Homo sapiens), O14672; recombinant ADAM10, EDANS/DABCYL FRET peptide cleavage, 3 h; AID 720582, 2013; 370,000 tested, 0.62% active;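 active = inhibition above a per-campaign cutoff equal to the mean of compounds falling between control-based bounds plus 3 SD, cut at about 20% in these data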
ADAM17 inh – ADAM17 inhibitors, primary screen, biochemical, QFRET. Disintegrin and metalloproteinase domain-containing protein 17 (Homo sapiens), P78536. recombinant ADAM17, EDANS/DABCYL FRET peptide cleavage. inhibition, % at 6.95 µM. 370,000 tested, 0.83% active;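 active = inhibition above the mean of compounds lying between control limits plus 3 SD, set per campaign, cut at about 8.5% in these data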
proKLK7 act – proKLK7 zymogen activators, primary screen, biochemical, fluorescence intensity. Kallikrein-7 (Homo sapiens), P49862. purified proKLK7, EDANS-DABCYL substrate fluorescence; 100% is mature enzyme control, 0% vehicle. activation, % at 7 µM. 370,000 tested, 0.9% active;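 active = activation above the mean of all tested compounds plus 3 SD, computed per campaign excluding outliers beyond control limits, cut at about 13% in these data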
Target sequence (P49862 whole entry, looked up): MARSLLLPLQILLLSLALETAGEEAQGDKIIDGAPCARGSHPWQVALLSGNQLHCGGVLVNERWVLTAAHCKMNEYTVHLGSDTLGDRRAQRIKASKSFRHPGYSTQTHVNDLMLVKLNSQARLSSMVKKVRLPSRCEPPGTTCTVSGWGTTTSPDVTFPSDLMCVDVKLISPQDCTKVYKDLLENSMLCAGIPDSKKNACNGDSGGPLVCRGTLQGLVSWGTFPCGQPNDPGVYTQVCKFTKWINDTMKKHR
ADAM10 counter – ADAM10 inhibitors, counter-screen for ADAM17 exosite inhibitor project, biochemical, FRET, human ADAM10; 2,900 tested, 47% active; shares compounds with ADAM17 inh; AID 743256, 2014; recombinant ADAM10, EDANS/DABCYL FRET peptide cleavage, 3 h; inhibition, % at 6.95 µM;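 active = mean inhibition over the triplicate runs exceeds the activity threshold set in the earlier primary screen, cut at about 20% in these data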
ADAM17 confirm – ADAM17 inhibitors, hit retest, confirmation, biochemical, QFRET peptide cleavage; recombinant ADAM17, EDANS/DABCYL QFRET peptide cleavage; 2,900 tested, 65% active; inhibition, % at 6.95 µM; AID 743257, 2014; shares compounds with ADAM17 inh;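 active = mean inhibition across replicates above the hit cutoff set in the primary screen, cut at about 8.5% in these data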
Large screens that a line does not name were inactive (follow-up assays come after a bar, where shown). Compounds with a hit are over-represented: about 2.9% of the library has one in this group of screens.

Cc1cc(-n2ccnc2)n2c(nc3ccccc32)c1C#N	none
CC(C)(C)OC(=O)NCc1ccc(CNC(=O)c2[nH]cnc2C(=O)N[C@@H](Cc2ccccc2)C(=O)OCc2ccccc2)cc1	ADAM17 inh 12 | ADAM10 counter 34 | ADAM17 confirm 20
Cc1ccc(S(=O)(=O)N2CCN(c3ccc(C(F)(F)F)cc3[N+](=O)[O-])CC2)cc1	ADAM17 inh 10 | ADAM10 counter 22 | ADAM17 confirm 11
COc1cc(C)c(C(=O)Oc2cc(C)c(C(=O)O)c(O)c2C)c(O)c1C	ADAM17 inh 11.1 | ADAM10 counter inactive | ADAM17 confirm 10.7
CC(C)(C)OC(=O)[C@H](Cc1ccccc1)NCC(=O)OCc1ccc(C(=O)NCc2ccccc2)cc1	ADAM17 inh 8.7 | ADAM10 counter inactive | ADAM17 confirm inactive
O=C(c1ccc(CS(=O)Cc2ccccc2Cl)o1)N1CCN(c2ccccn2)CC1 (stereo not drawn)	ADAM17 inh 12 | ADAM10 counter inactive | ADAM17 confirm inactive
O=C(c1ccc(CS(=O)Cc2ccccc2Cl)o1)N1CCN(c2cccc(Cl)c2)CC1 (stereo not drawn)	ADAM17 inh 15 | ADAM10 counter inactive | ADAM17 confirm 9.0
CCOc1cc2c3c(c1)C1(C(=O)N3C(C)(C)C=C2C)C(C#N)=C(N)Oc2cc(O)ccc21 (stereo not drawn)	ADAM17 inh 9.0 | ADAM10 counter inactive | ADAM17 confirm 12
Clc1ccccc1C(c1nnnn1Cc1ccco1)N1CCN(Cc2ccco2)CC1 (stereo not drawn)	ADAM17 inh 9.2 | ADAM10 counter inactive | ADAM17 confirm inactive
O=C(Nc1cccnc1)c1ccc(Oc2ccccc2)cc1	none
Fc1ccc(-c2nnn(Cc3ccc(F)cc3Cl)n2)cc1	none
COc1ccc(-c2n[nH]c(=S)n2-c2ccc(Br)cc2)cc1OC	ADAM17 inh 11 | ADAM10 counter inactive | ADAM17 confirm 37
CC(C)CN1C(=O)N2Cc3ccccc3C2CS1(=O)=O (stereo not drawn)	none
COC(=O)C[C@@H]1CC[C@H]2[C@@H](COc3ccc(NS(=O)(=O)c4ccccc4F)cc3C(=O)N2C)O1	none
C[C@H](CO)N1C[C@H](C)[C@@H](CN(C)Cc2ccc(Oc3ccccc3)cc2)Oc2c(NC(=O)c3ccncc3)cccc2C1=O	ADAM17 inh 12 | ADAM10 counter inactive | ADAM17 confirm inactive
CCOc1ccc2nc(NC(=O)C3CCN(S(=O)(=O)c4cnc[nH]4)CC3)sc2c1	ADAM17 inh 8.7 | ADAM10 counter inactive | ADAM17 confirm inactive
CNc1cc(C(=O)Nc2cccc(OCc3ccccc3)c2)ncn1	none
O=C(Cn1cccc1C(=O)c1ccccc1)NCc1ccc(Cl)cc1	none
CN(C(=O)C1CCN(c2cncnc2)CC1)C1CCCCC1	none
CCCCCC[C@@H](CN(CCCC)S(C)(=O)=O)c1ccccc1	ADAM17 inh 55.0 | ADAM10 counter inactive | ADAM17 confirm inactive
Oc1ccc(C[C@H]2CNC(=S)N2CC2CCCN2C[C@H](Cc2ccc(O)cc2)N2C[C@H](Cc3ccccc3)N(CC3CCCCCC3)C2=S)cc1 (stereo partly drawn)	ADAM17 inh 10.0 | ADAM10 counter 43.0 | ADAM17 confirm 23.3
COc1ccccc1-c1cn[nH]c1-c1ccc(OCc2ccccc2)cc1O	none
Cc1cc(C)nc(NS(=O)(=O)c2ccc(NC(=O)c3cccs3)cc2)n1	none
COc1cc(C)ccc1C(=O)N1CCC(Oc2cccnc2)CC1	none

Assay outcomes from PubChem BioAssay.
